Screens (PubChem BioAssay)
Shown are actives, neighbours in structure and some others; about 28% of the full set was active somewhere.
CYP2C9 inh: human CYP2C9 inhibition; P11712; CYP2C9 Supersomes, luciferin-H conversion, luminescence; inhibition, % at 5 µM; 20% of 96,000 active; AID 777;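 active = blocking of liver enzyme CYP2C9 beyond about 50% at 5 µM, limit read from the data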
Target sequence (P11712 whole entry, looked up): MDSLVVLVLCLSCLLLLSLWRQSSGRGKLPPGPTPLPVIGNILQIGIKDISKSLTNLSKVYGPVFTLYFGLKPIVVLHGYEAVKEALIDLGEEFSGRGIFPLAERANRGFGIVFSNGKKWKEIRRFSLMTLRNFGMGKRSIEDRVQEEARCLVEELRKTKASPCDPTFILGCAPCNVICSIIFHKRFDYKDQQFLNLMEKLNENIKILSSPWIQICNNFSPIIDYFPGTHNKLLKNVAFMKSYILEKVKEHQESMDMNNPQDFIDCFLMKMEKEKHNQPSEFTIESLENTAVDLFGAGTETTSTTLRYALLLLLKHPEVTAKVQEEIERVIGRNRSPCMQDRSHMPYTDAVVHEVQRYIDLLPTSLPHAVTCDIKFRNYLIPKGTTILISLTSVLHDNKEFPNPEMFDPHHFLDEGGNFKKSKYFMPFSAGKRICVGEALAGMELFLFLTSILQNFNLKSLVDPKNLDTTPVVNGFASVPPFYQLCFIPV
DAT uptake mod: changed human dopamine transporter uptake under cocaine IC80; Q01959; AID 449768; 1.3% of 110,000 active; B-score at 10 µM; LLC-PK1 hDAT cells, [14C]-dopamine uptake with cocaine IC80; actives deviate in either direction;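 active = Z score or B-score, a plate-position-corrected score, falls beyond the plate's 99.7% confidence bounds, in either direction; inactive = both scores lie inside the 99.7% bounds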
D1 mod: D1 dopamine receptor (human) allosteric modulation; P21728; HEK293 D1, CRE-luciferase, dopamine EC30 potentiation; actives deviate in either direction; B-score at 10 µM; 5.9% of 58,000 active;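 active = luminescence count or its row- and column-corrected plate score outside the 99.7% band of the plate's sample wells, on either side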
CYP2C19 inh: blocks human cytochrome P450 2C19; inhibition, % at 5 µM; 21% of 96,000 active; AID 778; CYP2C19 Supersomes, luciferin-H EGE luminescence, 30 min;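 active = CYP2C19 inhibition above a set limit at 5 µM in the primary screen, cut at about 50% in these data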
CYP2C9 activ: increases human cytochrome P450 2C9 activity | 1.4% of 96,000 active | activation factor at 5 µM | recombinant CYP2C9, luciferin-H conversion, luminescence; stronger effect = higher value; factor 1 = untreated enzyme, 0 = blocked | P11712;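 active = activation factor of 2 or more for CYP2C9 at a 5 µM dose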
CYP2C19 activ: activators of human cytochrome P450 2C19 | P33261 | recombinant CYP2C19, luciferin-H EGE luminescence; stronger effect = higher value; 0 = fully inhibited enzyme, 1 = untreated enzyme | activation factor at 5 µM | AID 1025 | 96,000 tested, under 10 active;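 active = activation factor of at least 2 at 5 µM in the primary screen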
Each line names hits and unclear results; the compound was inactive in the other large screens.

COC(=O)[C@@H]1C[C@H]2CC[C@H](O)C[C@H]2N1Cc1ccc(C(F)(F)F)cc1	none (no result: CYP2C9 inh, D1 mod, CYP2C19 inh, CYP2C9 activ, CYP2C19 activ)
CCCCCCC(=O)NC(Nc1ccc(S(N)(=O)=O)cc1)C(Cl)(Cl)Cl (stereo not drawn)	CYP2C9 inh 53 (no result: D1 mod)
Cc1sc(NC(=O)c2ccccc2)c(C(=O)N2CCN(C)CC2)c1C	none
CCn1c(SCC(=O)Nc2nc(C)c(C)s2)nnc1-c1ccco1	CYP2C19 inh 79.5
COC(=O)c1sccc1NC(=O)CSc1ccccc1NS(=O)(=O)c1ccc(Cl)cc1	CYP2C9 inh 84, CYP2C19 inh 59 (no result: D1 mod)
Cc1ccnc(N2CCN(c3c4c(c(C#N)c5nc6ccccc6n35)CCC4)CC2)c1	none (no result: CYP2C9 inh, DAT uptake mod, CYP2C19 inh, CYP2C9 activ, CYP2C19 activ)
Cc1ccccc1S(=O)(=O)Cc1ccc(C(=O)NCCN2CCN(Cc3ccccc3)CC2)o1	none (no result: D1 mod)
CC(C)=C1C2C=CC1C(C(=O)Nc1cccc(C)c1)C2C(=O)O (stereo not drawn)	none
CN(Cc1nc(-c2ccccn2)no1)S(=O)(=O)c1ccccc1	CYP2C19 inh 64
COC(=O)c1cc(OC)c(OC)cc1NC(=O)c1ccc(C)o1	none (no result: D1 mod)
CCNC(=O)CSc1nnc(-c2cccc(S(=O)(=O)N(CC)CC)c2)n1CCc1ccccc1	none (no result: D1 mod)
COCCNC(=O)C1=C(N)C(C(=O)Nc2ccc(C)c(S(=O)(=O)N3CCCCC3)c2)SC1=Nc1ccc(C)cc1C (stereo not drawn)	CYP2C9 inh 75.4 (no result: D1 mod)
Cc1ccc(C)c(N2CCN(S(=O)(=O)c3ccc4c(c3)OCCO4)CC2)c1	CYP2C9 inh 89.6, CYP2C19 inh 81.0
COc1ccc(NC(=O)CSc2nc(C)cs2)cc1OC	none (no result: D1 mod)
Cc1ccccc1-c1noc(N)c1C#N	none
COc1cccc(NC(=O)C(NCCC(C)C)c2ccccc2)c1 (stereo not drawn)	none (no result: D1 mod)
Cc1ccc(NC(=O)CN(C)S(=O)(=O)c2cccc3cccnc23)cc1	CYP2C9 inh 78
Cc1ccc(F)c(C2C3C=CCC(c4cccc(-c5ccc(N(C)C)cc5)c4)C3C(=O)N2Cc2ccccc2)c1 (stereo not drawn)	none (no result: CYP2C9 inh, D1 mod, CYP2C19 inh, CYP2C9 activ, CYP2C19 activ)
Cc1cc(C)cc(NC(=O)CN(C)S(=O)(=O)c2cnc[nH]2)c1	none (no result: CYP2C9 inh, CYP2C19 inh, CYP2C9 activ, CYP2C19 activ)
N#CCCN1CCN(S(=O)(=O)c2ccc(S(=O)(=O)NC3CCCC3)cc2)CC1	none
Cc1nn(Cc2ccc(Cl)c(Cl)c2)c(C)c1NC(=O)c1sc2ccccc2c1Cl	CYP2C9 inh 87, CYP2C19 inh 70 (no result: D1 mod)
O=C(Nc1ccc(Cl)cc1)C(c1ccccc1)N(CCO)CCO (stereo not drawn)	CYP2C9 inh 66, CYP2C19 inh 63
Cc1cccc(N2CCN(C(=O)c3cn(C)c(=O)c4c3c3ccccc3n4C)CC2)c1C	CYP2C9 inh 70 (no result: DAT uptake mod)
COc1cc(CN2C(=O)C(NC(=O)c3ccco3)(C(F)(F)F)C3=C2CC(C)(C)CC3=O)cc(OC)c1 (stereo not drawn)	CYP2C9 inh 60.3 (no result: D1 mod)
O=C1CCCN1c1cc(Cl)ccc1Cl	none
COc1cc(OC)cc(C(C(=O)NCc2ccccc2)N(Cc2ccco2)C(=O)c2ccno2)c1 (stereo not drawn)	CYP2C9 inh 60, CYP2C19 inh 69 (no result: D1 mod)
CCOC(=O)c1c(NC(=O)CSc2nnc(-c3ccccc3)n2CC)sc(C(C)=O)c1C	CYP2C9 inh 97.3, DAT uptake mod 2.51, CYP2C19 inh 89.7
CCC(=O)Nc1sc(C(=O)OC)c(C)c1C(=O)OC	none
COc1ccc(C)cc1NC(=O)CSc1nnc(-c2ccco2)n1N	none (no result: D1 mod)
CCOC(=O)C1=C(C)N=C2SCCC(=O)N2C1c1ccc(C(=O)OC)cc1 (stereo not drawn)	CYP2C19 inh 68
Cn1c(NCc2ccccc2)nc2c1c(=O)n(Cc1ccc(Br)cc1)c(=O)n2C	CYP2C9 inh 97, CYP2C19 inh 89 (no result: D1 mod)
O=C(COc1ccc(Cl)cc1)N/N=C/CCc1ccccc1	CYP2C19 inh 52 (no result: D1 mod)
Cc1cccc(C(C)C)c1-n1nnnc1-c1ccccc1	CYP2C9 inh 82, CYP2C19 inh 70
Cc1nc2c(C(=O)N3CCCC3)cnn2c(C)c1Cc1c(F)cccc1Cl	CYP2C19 inh 54 (no result: D1 mod)
N#CC(c1nc2ccccc2nc1N1CCCCC1)S(=O)(=O)c1ccc(Cl)cc1 (stereo not drawn)	D1 mod -2.52 (no result: DAT uptake mod)
CCCCC(=O)NCCc1ccc(S(N)(=O)=O)cc1	none (no result: D1 mod)
O=C(NC1CCCCC1)C(c1ccncc1)N(CC1CCCO1)C(=O)C(F)(F)F (stereo not drawn)	CYP2C19 inh 57.9
N#Cc1c(-c2ccccc2)nc2n(c1=O)CCS2	none (no result: D1 mod)
CC1CCCN(CC(O)CN)C1 (stereo not drawn)	none (no result: CYP2C9 inh, D1 mod, CYP2C19 inh, CYP2C9 activ, CYP2C19 activ)
Cc1cccc(C)c1NC(=O)C(NC=O)c1ccc(Cl)cc1 (stereo not drawn)	CYP2C19 inh 58 (no result: D1 mod)
CC1CCN(S(=O)(=O)c2ccc(NC(=O)CCN3C(=O)c4ccccc4C3=O)cc2)CC1	CYP2C9 inh 94.4, CYP2C19 inh 62.4 (no result: D1 mod)
COc1ccc(OC)c(C2CC(=O)N3CN(c4ccccc4)CSC3=C2C#N)c1 (stereo not drawn)	CYP2C9 inh 60
CCCCNC(=O)c1onc(CSc2ccc(F)c(F)c2)c1C(=O)NCCCC	none (no result: CYP2C9 inh, D1 mod, CYP2C19 inh, CYP2C9 activ, CYP2C19 activ)
O=C(Nc1ccc(-n2nncc2-c2ccco2)cc1)c1cc2ccccc2oc1=O	CYP2C9 inh 63 (no result: D1 mod)
Cc1ccc(C)c(NC(=O)Cn2nnc(C(=O)Nc3c(C)cccc3C)c2N)c1	none
CCN(CC)C(=O)c1csc(Nc2ccc(C)cc2)n1	CYP2C9 inh 60.7, CYP2C19 inh 81.1
CCN(Cc1ccccc1)Cc1cc(OC)cc(OC)c1	CYP2C19 inh 94.9
COc1ccc(-c2nnc(CSc3ncnc4sc5c(c34)CCC5)o2)cc1OC	CYP2C9 inh 53 (no result: DAT uptake mod)
COc1ccc(S(=O)(=O)Nc2ccc3c(c2)OCO3)cc1C	CYP2C19 inh 99 (no result: D1 mod)
COc1cc(/C=N/n2cnnc2)ccc1OCc1ccc(C)cc1	CYP2C9 inh 69.6 (no result: D1 mod)
Clc1ss/c(=N\c2ccccn2)c1Cl	none
Cc1coc2cc3oc(=O)c4c(c3cc12)CCC4	none (no result: DAT uptake mod)
COC(=O)c1cc(OC)c(OC)cc1NC(=O)CSc1nnnn1Cc1ccccc1	CYP2C9 inh 82, CYP2C19 inh 75
CC1CCN(S(=O)(=O)c2cccc(C(N)=O)c2)CC1	none (no result: CYP2C9 inh, DAT uptake mod, CYP2C19 inh, CYP2C9 activ, CYP2C19 activ)
O=C(c1cc2ccccn2n1)N1CCCC1	none (no result: DAT uptake mod)
COc1ccc(C(c2nnnn2Cc2ccccc2)N2CCN(c3nc4ccccc4s3)CC2)cc1OC (stereo not drawn)	none (no result: CYP2C9 inh, D1 mod, CYP2C19 inh, CYP2C9 activ, CYP2C19 activ)
O=C(Nc1cccc(-c2cn3ccccc3n2)c1)c1cccc(Cl)c1	CYP2C9 inh 84.3 (no result: D1 mod)
CCc1nnc(N2C(=O)c3cccc4cccc(c34)C2=O)s1	none (no result: D1 mod)
CN1CCN(C(=O)c2cc(-c3ccccc3)on2)CC1	none
